Screening results as filed in PubChem BioAssay.
The sample as a whole holds a higher share of hits than the screen did.
Tb PYK inh = qHTS of Trypanosoma Brucei Inhibitors. TbPYK enzyme, Kinase-Glo Plus ATP luminescence, 45 min. Potency, µM (highest dose often 76.8 µM), without a hit: at the highest dose activity, negative = inhibition, usual class: inhibitors. actives 0.12% (n = 410,000); also: potency is read from the fitted curve at half-maximal effect; % is scaled to controls: 0 for no effect and ±100 for the full control effect; nearly all actives have a fitted effect of over 50% in size
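Luminescence from Kinase-Glo Plus, added after a 45-minute room-temperature reaction, served as the end-point read-out. The enzyme and substrate were preincubated with compound before ADP (130 uM final) initiated turnover. Concentration-effect curves came from normalized qHTS data.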
RE007 growth inh = qHTS Assay for Inhibitors of the HIV-1 protein Vpr; S. pombe RE007 Vpr strain, BacTiter-Glo ATP luminescence, 24 h; Potency, µM (doses to about 92.2 µM), for the others: top-dose activity change, negative = less growth, hits mostly inhibitors; actives 0.21% (n = 360,000); AID 651644, 2012; active = well fitted falling curve with a large enough effect; inconclusive = small, poorly fitted or top-dose-only effect; inactive = no such curve, though single readings can be large or run the other way; also: potency is read from the fitted curve at half-maximal effect; % is scaled to controls: 0 for no effect and ±100 for the full control effect; nearly all actives have a fitted effect of over 50% in size
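Fission yeast RE007 carrying one integrated HIV-1 vpr copy, seeded at OD 0.01 in PMG+AL medium with 23 nL pinned compound. Grown 24 h at 30 degrees; viability read by BacTiter-Glo luminescence after 5 min.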
Giardia FBPA inh = qHTS Assay for Inhibitors of Fructose-1,6-bisphosphate Aldolase from Giardia Lamblia; A8B2U2; actives 0.71% (n = 290,000); AID 2451, 2010; purified Giardia FBPA; Potency, µM (highest dose often 59.6 µM), without a hit: at the highest dose activity, negative = inhibition, hits mostly inhibitors; also: potency is read from the fitted curve at half-maximal effect; % is scaled to controls: 0 for no effect and ±100 for the full control effect; nearly all actives have a fitted effect of over 55% in size
Target sequence (A8B2U2 whole entry, looked up): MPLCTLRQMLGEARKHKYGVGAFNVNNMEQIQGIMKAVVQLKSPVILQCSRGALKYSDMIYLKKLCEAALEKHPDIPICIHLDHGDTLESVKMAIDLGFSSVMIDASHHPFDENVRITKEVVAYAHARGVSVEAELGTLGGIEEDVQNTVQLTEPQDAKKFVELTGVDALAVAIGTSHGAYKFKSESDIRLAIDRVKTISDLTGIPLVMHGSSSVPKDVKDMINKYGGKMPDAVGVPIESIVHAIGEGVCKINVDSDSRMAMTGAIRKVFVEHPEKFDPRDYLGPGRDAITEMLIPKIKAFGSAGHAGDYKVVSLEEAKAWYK
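Giardia FBPA (40 nM reagent) was preincubated 10 min at RT with compound (up to 57.5 uM final), then substrate plus GAPDH/TPI/NAD/arsenate coupling system with diaphorase/resazurin was added; resorufin fluorescence (525/598 nm) was read after 20 min.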
CHX counter = Cycloheximide Counterscreen for Small Molecule Inhibitors of Shiga Toxin; cell reporter, cycloheximide protein synthesis inhibition counterscreen; AID 2314, 2010; max response, %; actives 12% (n = 300,000); in the data active = max response mostly above about 13%, no sharp cut-off; inactive = mostly below about 14%; also: read at 38.3 µM for the half of the compounds with a filed dose; 0% is about no effect
LmPK inhibitor = qHTS Assay for Inhibitors of Leishmania Mexicana Pyruvate Kinase (LmPK); Q27686; purified LmPK, Kinase-Glo ATP luminescence, 1 h; Potency, µM (titrated, usually from 57.5 µM), for inactives: at the highest dose activity change, negative = inhibition, most hits filed as inhibitors; actives 0.37% (n = 290,000); also: potency is read from the fitted curve at half-maximal effect; % is scaled to controls: 0 for no effect and ±100 for the full control effect
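Pyruvate kinase activity monitored as ATP production (luciferase luminescence). Conditions: 0.1 nM enzyme, 0.5 mM PEP, 0.1 mM ADP, 1 h, RT; normalized against uninhibited and no-enzyme wells.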
Shiga toxin inh = A qHTS for Small Molecule Inhibitors of Shiga Toxin | AID 2315, 2010 | Vero cells, Shiga toxin protein synthesis inhibition reporter | inhibition, % at 38.7 µM | actives 9.2% (n = 290,000); in the data active = inhibition mostly above about 28%, no sharp cut-off; inactive = mostly below about 43%; also: 0% is about no effect
* = called active by the depositor; ? = inconclusive; . = no result shown; [ ] = dose if it differs, or a comment. Unless noted, calls follow the shape of the dose curve; as a rule, active = well fitted curve in the direction sought with a large enough effect; inconclusive = small, poorly fitted or top-dose-only effect, or another doubt; inactive = no such curve, though single readings can be large; an effect the other way counts as inactive or inconclusive.

SMILES	Tb PYK inh	RE007 growth inh	Giardia FBPA inh	CHX counter	LmPK inhibitor	Shiga toxin inh
O=C(NN=C1CCCCCCCCCCC1)c1ccccc1F	2%	-3%	1%	78*	1%	70*
CN(c1ccccc1C(=O)O)S(=O)(=O)c1ccc2[nH]c(=O)oc2c1	-4%	.	.	.	.	.
Oc1[nH]c2ccccc2c1N=Nc1ccccc1	-13%	-24%	4%	44*	-11%	104*
CC(=O)NC1=C(Nc2ccc(N(C)C)cc2)C(=O)c2ccccc2C1=O	-10%	?	-28%	46*	-15%	116*
O=C(Nc1ccn(C2CC(OC(=O)c3ccccc3)C(CO)O2)c(=O)n1)c1ccccc1 (stereo unspecified)	6%	-11%	-1%	-2	0%	-4
Cc1ccc(-c2nc3ccccc3[nH]2)s1	?	20µM*	?	52*	16µM*	64*
COCCN(CC(=O)Nc1cccc(C)c1C)C(=O)c1cc(-c2ccncc2)nc2ccccc12	1%	-2%	.	.	.	.
Cc1cc(C(=O)NC(C)C2CCCO2)cs1 (stereo unspecified)	0%	8%	0%	-4	-2%	33
CCN1CCN(Cc2c(O)ccc3c2O/C(=C\C=C\c2ccccc2)C3=O)CC1	-10%	2%	17%	33*	-12%	65
COc1ccc(C2C=C(Nc3ccccc3)C(=O)N2c2ccccc2)cc1OC (stereo unspecified)	-5%	13%	-16%	38*	1%	66*
CC1CCN(C(=O)C2CCN(S(=O)(=O)c3cccs3)CC2)CC1	-5%	6%	1%	17*	0%	41
O=C(OCC(=O)c1c[nH]c2ccccc12)c1ccco1	-10%	-10%	2%	68*	1%	88*
Cc1cc(=O)c(C(=O)O)c(C)n1-c1ccccc1	-4%	4%	.	.	.	.
O=C(Nc1cccc(C(=O)N2CCCCCC2)c1)c1ccco1	-8%	18%	6%	10*	-8%	-2
COCC(=O)n1nc(-c2ccccc2)nc1NCc1ccc(F)cc1	3%	15%	6%	15	3%	47*
COc1cc(/C=N/NC(=S)NCCN2CCOCC2)ccc1O	5%	2%	-17%	-3	2%	-9
CC1CCc2c(sc(NC(=O)Cc3ccccc3)c2C(=O)Nc2ccc(Cl)cc2)C1 (stereo unspecified)	1%	.	.	-9	.	-10
NC(=O)Cn1nnc(-c2ccc(NC(=O)c3ccc(F)cc3)cc2)n1	2%	22%	-1%	27*	-3%	70*
O=[N+]([O-])c1cc2c(c(CSc3ncccn3)c1)OCOC2	2%	26%	0%	21*	0%	60
COc1ccc(CC(=O)Nc2ccc(-c3nc4cc(C)ccc4o3)c(O)c2)cc1OC	2%	12%	8%	33*	-6%	70
O=C(CCOc1ccccc1)Nc1ccc(Br)cc1	3%	8%	7%	38*	2%	57*
COc1cccc2cc(C(C)N(CCCN3CCOCC3)C(=S)Nc3ccc(C)c(C)c3)oc12 (stereo unspecified)	-8%	-3%	-3%	-2	0%	9
Cc1ccc(C(=O)O)cc1S(=O)(=O)Nc1ccccc1C(=O)NC1CC1	0%	0%	.	.	.	.
NC(=O)C1CCN(C(=O)c2ccc(NC(=O)c3nsc4ccccc34)cc2)CC1	-4%	.	.	.	.	.
O=C(Nc1ccccc1)C1=C[C@@H](C2CCCCC2)C[C@@H](OCCCCO)O1	-3%	-4%	-5%	74*	4%	172*
COc1ccccc1NC(=S)NNC(=O)c1ccc(Cl)cc1Cl	-12%	2%	?	31*	-6%	51*
Cc1cc(SCC(=O)c2cccc([N+](=O)[O-])c2)nc(=O)[nH]1	0%	-11%	.	35*	-12%	80*
